Assay results taken from the supplement of paper PMC7057948, “A genome-wide approach for identification and characterisation of metabolite-inducible systems” (Nature Communications, 2020).

tested on: PhhR/P_H16_RS18365 L-phenylalanine biosensor (pEH137); test: relative induction of RFP reporter vs primary effector; higher = stronger activation; details: inducer concentration 5 mM; 6 h; Cupriavidus necator H16; minimal medium + 0.4% gluconate
Experimental: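 Orthogonality screen of 21 primary inducers against 21 transcription factor/inducible promoter–mRFP biosensors in C. necator H16 in minimal medium, robotic 96-well format, 5 mM inducer, 30 °C. OD-normalised RFP fluorescence was read 6 h later and expressed as relative induction (%) = 100 × (FL compound − FL uninduced)/(FL primary inducer − FL uninduced); mean of n=4. Cognate pairs (100% by definition) omitted.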

First: O=C(O)CCO [3-hydroxypropanoate]
Second: NCCC(=O)O [β-alanine]
The “relative induction of RFP reporter” value of the first is higher: -0.273% for the first, -0.6% for the second.

Going from `O=c1[nH]c(=O)c2nc[nH]c2[nH]1` [xanthine] to `O=C(O)c1ccccc1O` [salicylate], the “relative induction of RFP reporter” value falls from -0.134% to -0.155%.

Going from `O=C(O)CS(=O)(=O)O` [sulfonatoacetate] to `C=C(CC(=O)O)C(=O)O` [itaconate], the “relative induction of RFP reporter” value falls from -0.174% to -0.415%.

First: Nc1ccccc1C(=O)C[C@H](N)C(=O)O [L-kynurenine]
Second: N[C@@H](Cc1ccc(O)cc1)C(=O)O [L-tyrosine]
The “relative induction of RFP reporter” value of the first is higher: -0.316% for the first, -0.541% for the second.

Going from `CC(=O)C(C)O` (configuration not stated) [acetoin] to `C=CC(=O)O` [acrylate], the “relative induction of RFP reporter” value falls from -0.273% to -0.318%.

Compared with `O=C(O)c1ccccc1` [benzoate], `O=C(O)C(=O)c1ccccc1` [phenylglyoxylate] is higher in “relative induction of RFP reporter” value: -0.383% for the first, -0.366% for the second.

Compared with `O=C(O)c1ccc(O)c(O)c1` [3,4-dihydroxybenzoate], `O=C(O)C(O)C(O)C(=O)O` (configuration not stated) [tartrate] is higher in “relative induction of RFP reporter” value: -0.638% for the first, 0.258% for the second.

Compared with `O=C(O)C1CCCCC1` [cyclohexane-1-carboxylate], `OC1OC[C@H](O)[C@H](O)[C@H]1O` (mixture of isomers) [L-arabinose] is higher in “relative induction of RFP reporter” value: -0.0509% for the first, -0.00622% for the second.

In the case of `O=CO` [formate], the “relative induction of RFP reporter” value is reported as -0.0153%.
